This is a sample that favours compounds with a hit; in the whole collection about 19% have one here.
S-ASM inh – blocks human secretory acid sphingomyelinase | P17405 | placental ASM, HMU-PC fluorogenic substrate, 60 min | Potency, µM (doses to about 57.5 µM), inactives show top-dose activity change, negative = inhibition, hits mostly inhibitors | 340,000 compounds, 0.006% hits; also: potency is read from the fitted curve at half-maximal effect
Target sequence (P17405 47-631 limits assumed): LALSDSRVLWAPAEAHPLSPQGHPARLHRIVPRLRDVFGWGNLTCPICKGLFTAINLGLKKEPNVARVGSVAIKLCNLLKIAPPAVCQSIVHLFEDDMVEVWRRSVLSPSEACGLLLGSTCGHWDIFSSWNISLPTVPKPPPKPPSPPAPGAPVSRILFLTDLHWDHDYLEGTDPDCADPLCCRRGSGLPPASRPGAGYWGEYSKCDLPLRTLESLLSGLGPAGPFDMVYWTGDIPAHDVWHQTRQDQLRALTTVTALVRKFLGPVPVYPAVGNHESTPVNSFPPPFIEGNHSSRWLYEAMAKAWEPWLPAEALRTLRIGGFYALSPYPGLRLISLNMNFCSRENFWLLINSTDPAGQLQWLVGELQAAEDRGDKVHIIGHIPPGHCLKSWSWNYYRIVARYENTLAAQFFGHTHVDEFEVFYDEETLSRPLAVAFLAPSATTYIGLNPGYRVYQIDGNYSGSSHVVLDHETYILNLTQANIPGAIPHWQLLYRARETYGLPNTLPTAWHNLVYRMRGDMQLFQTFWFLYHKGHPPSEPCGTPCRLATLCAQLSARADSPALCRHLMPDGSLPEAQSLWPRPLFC
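Human placenta-derived ASM enzyme was preincubated with compound for 10 minutes at room temperature, then given fluorogenic substrate HMU-PC0 (9 uM final) for 60 minutes at 37 °C; a pH 10 stop preceded fluorescence reading at Ex 386/Em 447 nm.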
DT40 TDP1 no CPT – qHTS for Inhibitors of human tyrosyl-DNA phosphodiesterase 1 (TDP1): qHTS in cells in absence of CPT; DT40 Tdp1-/- hTDP1 cells, no CPT, ATP luminescence, 48 h; Potency, µM (top dose mostly 46.2 µM), without a hit: at the top dose activity change, negative = growth inhibition, usual class: inhibitors; 420,000 compounds, 15% hits; AID 686978, 2013; also: potency is read from the fitted curve at half-maximal effect; % is scaled to controls: 0 for no effect and ±100 for the full control effect; nearly all actives have a fitted effect of over 55% in size
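DT40 Tdp1-/-;hTDP1 cells, no CPT (DMSO vehicle only), 400 cells/well; compounds pin-transferred; ≥48 hr, 37 °C; CellTiter-Glo 30 min RT dark, luminescence read.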
TGFb SMAD3 inh – blocks TGF-b signaling; HepG2 CAGA-GFP TGF-b/SMAD3 reporter, GFP fluorescence, 18 h; TGF-beta stimulated, 500 pg/mL final; 410,000 compounds, 1.2% hits; AID 588855; Potency, µM (series often up to 46.1 µM), inactives show at the top dose activity, negative = inhibition, usual class: inhibitors; also: potency is read from the fitted curve at half-maximal effect; % is scaled to controls: 0 for no effect and ±100 for the full control effect; nearly all actives have a fitted effect of over 65% in size
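HEPG2 CAGA-GFP reporter cells (1000/well, DMEM with 1% FBS) received compounds, then recombinant TGF-beta at 500 pg/mL final for 18 hours at 37 degrees C. Per-cell GFP summed per well was normalised to unstimulated and stimulated DMSO controls before curve fitting.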
TDP1 cell CPT – growth inhibition of DT40 Tdp1-/-;hTDP1 cells with camptothecin (screen for TDP1 inhibitors) | chicken DT40 Tdp1-/-;hTDP1 cells + 20 nM CPT, ATP luminescence, 48 h | Potency, µM (doses to about 46.2 µM), for the others: top-dose activity change, negative = growth inhibition, hits mostly inhibitors | 420,000 compounds, 12% hits | AID 686979; also: potency is read from the fitted curve at half-maximal effect; % is scaled to controls: 0 for no effect and ±100 for the full control effect; nearly all actives have a fitted effect of over 55% in size
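Chicken DT40 Tdp1-/- cells stably complemented with human TDP1 were seeded at 400 cells/well in medium containing 20 nM camptothecin, exposed to pin-transferred compounds, and grown at 37 °C for at least 48 hr. Viability was read as ATP luminescence.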
HepG2 tox – kills HepG2 cells in TGF-b inhibitor counter-screen; HepG2 CAGA-GFP viability, ATP luminescence, 18 h; Potency, µM (titrated, usually from 46.1 µM), for inactives: top-dose activity change, negative = cytotoxicity, most hits filed as cytotoxic; 410,000 compounds, 0.76% hits; AID 588856; also: potency is read from the fitted curve at half-maximal effect
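HepG2 CAGA-GFP cells (1000/well, DMEM with 1% FBS) received compound, then TGF-beta at 500 pg/mL final, and were incubated 18 hours at 37 degrees C. Viability was read by CellTiter-Glo luminescence. Media-only wells were set as complete cell-killing and DMSO as no toxicity.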
IL-1B inflam inh – inhibitors of inflammasome signaling (IL-1 beta secretion). activity change, % at 57.5 µM. THP-1 LPS/ATP IL-1B secretion, AlphaLISA, 16 h; stronger effect = lower value. 360,000 compounds, 4.7% hits; in the data active = activity change below about -50%; inconclusive = mostly about -30% to -49%; also: % is scaled to controls: 0 for no effect and ±100 for the full control effect
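Secreted IL-1B measured by AlphaLISA bead assay after 16 h compound exposure of THP-1 cells; compounds (final up to 57.5 uM) added 1 h before LPS (250 ng/mL) and ATP (1.25 mM) stimulation; lower signal means less secretion.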
* marks the source's active call; other numbers are inactive results; ! = not confirmed by another sample. Unless noted, calls follow the shape of the dose curve; as a rule, active = well fitted curve in the direction sought with a large enough effect; inconclusive = small, poorly fitted or top-dose-only effect, or another doubt; inactive = no such curve, though single readings can be large; an effect the other way counts as inactive or inconclusive.

CCOC(=O)c1ccc(NS(=O)(=O)c2ccc3c(c2)CCCN3C(C)=O)cc1 was read as S-ASM inh 0.0%, DT40 TDP1 no CPT inconclusive, TGFb SMAD3 inh -4.9%, TDP1 cell CPT -20.2%, HepG2 tox -20.9% and IL-1B inflam inh 45.5.
Cc1cccc(N2CCN(C(=O)CN3C(=O)COc4ccc(S(=O)(=O)N5CCOCC5)cc43)CC2)c1C was read as TGFb SMAD3 inh 0.3% and HepG2 tox 1.2%.
For Cc1c(C(=O)NCC2CCCO2)oc2ccc(Br)cc12 (stereo unspecified) the results were S-ASM inh -5.0%, DT40 TDP1 no CPT inconclusive, TGFb SMAD3 inh -18.0%, TDP1 cell CPT inconclusive, HepG2 tox -5.9% and IL-1B inflam inh 4.7.
For COc1ccc(C(C(=O)NCc2ccccc2)n2c(-c3ccccn3)nc3ccccc32)cc1 (stereo unspecified) the results were DT40 TDP1 no CPT inconclusive, TDP1 cell CPT 16.4µM* and IL-1B inflam inh -15.7.
Screening CCOC(=O)C1(CCCc2ccccc2)CCN(Cc2cnc(C)s2)CC1 returned S-ASM inh 6.0%, DT40 TDP1 no CPT 10.3µM*, TGFb SMAD3 inh -4.1%, TDP1 cell CPT 20.6µM*, HepG2 tox -19.5% and IL-1B inflam inh -88.2*.
`CN(Cc1ccccc1)C(=O)CCC1CCN(S(C)(=O)=O)CC1` gave S-ASM inh -2.9%, DT40 TDP1 no CPT 1.8%, TGFb SMAD3 inh 4.3%, TDP1 cell CPT 36.4%, HepG2 tox 0.3% and IL-1B inflam inh 3.8.
For CCOc1ccc(CNC(=O)c2ccc3c(Cl)c4c(nc3c2)CCCC4)cc1 the results were DT40 TDP1 no CPT -67.9%, TGFb SMAD3 inh -10.6%, TDP1 cell CPT 20.6µM* and HepG2 tox 1.5%.
`Cc1ccc(-n2ncc(C(=O)NCCCN3CCc4ccccc4C3)c2C2CCN(C(=O)OC(C)(C)C)CC2)cc1C` gave DT40 TDP1 no CPT inconclusive, TGFb SMAD3 inh inconclusive, TDP1 cell CPT inconclusive and HepG2 tox 15.8µM*.
Screening O=C(NCCc1ccc2c(c1)OCCO2)c1cc(F)cc(F)c1 returned S-ASM inh 3.3%, DT40 TDP1 no CPT 16.4µM*, TGFb SMAD3 inh 0.0%, TDP1 cell CPT 20.6µM*, HepG2 tox -16.2% and IL-1B inflam inh 3.5.
Screening COc1ccccc1-c1nnc(SCC(=O)NC2CCCCC2)n1C returned S-ASM inh 1.0%, DT40 TDP1 no CPT -11.2%, TGFb SMAD3 inh 7.0%, TDP1 cell CPT 5.6%, HepG2 tox -24.4% and IL-1B inflam inh 15.1.
Screening CC(=O)N(c1ccc2oc(=O)sc2c1)S(=O)(=O)c1cccs1 returned S-ASM inh -2.3%, DT40 TDP1 no CPT inconclusive, TGFb SMAD3 inh -19.4%, TDP1 cell CPT -27.3%, HepG2 tox -20.3% and IL-1B inflam inh 2.3.
`Cc1ccc(C(=O)CSc2nnc(COc3ccccc3)o2)cc1` gave S-ASM inh -2.0%, DT40 TDP1 no CPT -26.7%, TGFb SMAD3 inh -5.0%, TDP1 cell CPT 0.0%, HepG2 tox 6.31µM* and IL-1B inflam inh -8.8.
CCOC(=O)N1CCC(N(CCCOC)C(=O)Nc2ccc(CC)cc2)CC1 was read as S-ASM inh 3.4%, DT40 TDP1 no CPT 13µM*, TGFb SMAD3 inh inconclusive, TDP1 cell CPT 18.4µM*, HepG2 tox -25.0% and IL-1B inflam inh 7.1.
Screening COc1cccc(NC(=O)Cn2c(=O)n(CCc3cccc(C)c3)c(=O)c3ccccc32)c1 returned DT40 TDP1 no CPT -26.2%, TGFb SMAD3 inh inconclusive, TDP1 cell CPT -21.8% and HepG2 tox -31.0%.
Cc1cccc(N(Cc2cc3ccccc3[nH]c2=O)C(=O)c2cccs2)c1 was read as S-ASM inh 1.8%, DT40 TDP1 no CPT 23.1µM*, TGFb SMAD3 inh -16.5%, TDP1 cell CPT inconclusive, HepG2 tox -23.1% and IL-1B inflam inh inconclusive.
For NS(=O)(=O)c1ccc(NC2=CC(=O)C(=O)c3ccccc32)cc1 the results were S-ASM inh -0.8%, DT40 TDP1 no CPT 2.59µM*, TGFb SMAD3 inh 8.91µM*, TDP1 cell CPT 8.2µM*, HepG2 tox -55.2% and IL-1B inflam inh -77.9*.
Cc1ccc(NC(=S)N=Nc2c(O)[nH]c3ccccc23)cc1 was read as S-ASM inh -7.4%, DT40 TDP1 no CPT 7.31µM*, TGFb SMAD3 inh 3.98µM*, TDP1 cell CPT 6.51µM*, HepG2 tox -38.8% and IL-1B inflam inh 0.0.
`Cc1cc(C)c2[nH]c(C)c(CN3CCCCCC3)c(=O)c2c1` gave S-ASM inh -0.5%, DT40 TDP1 no CPT -23.0%, TGFb SMAD3 inh -3.7%, TDP1 cell CPT -7.4%, HepG2 tox -12.3% and IL-1B inflam inh -3.2.
For CC(NC(=O)c1ccc(C(=O)c2ccccc2)cc1)c1ccc(S(N)(=O)=O)cc1 (stereo unspecified) the results were S-ASM inh 2.8%, DT40 TDP1 no CPT inconclusive, TGFb SMAD3 inh -9.5%, TDP1 cell CPT -23.8%, HepG2 tox -12.1% and IL-1B inflam inh -52.3*.
Cc1cc(C)c2c(-n3cccc3)c(C(=O)NCCc3ccccc3)sc2n1 was read as DT40 TDP1 no CPT inconclusive, TGFb SMAD3 inh 0.0%, TDP1 cell CPT -25.8% and HepG2 tox -6.0%.
`Cc1ccc(-c2nnc(NC(=O)c3ccc4c(c3)OCCO4)o2)c(C)c1` gave DT40 TDP1 no CPT inconclusive, TGFb SMAD3 inh -14.1%, TDP1 cell CPT inconclusive and HepG2 tox -18.2%.
Screening CCCCn1c(=N)n(CC(O)COc2ccccc2)c2ccccc21 (stereo unspecified) returned S-ASM inh -1.0%, DT40 TDP1 no CPT 11.6µM*, TGFb SMAD3 inh -16.2%, TDP1 cell CPT 11.6µM*, HepG2 tox -31.2% and IL-1B inflam inh inconclusive.
For NC(=O)C1C2CCC(C2)C1C(N)=O (stereo unspecified) the results were S-ASM inh 1.1%, DT40 TDP1 no CPT -18.7%, TGFb SMAD3 inh 2.7%, TDP1 cell CPT inconclusive, HepG2 tox -17.6% and IL-1B inflam inh 14.6.
`Cc1ccc(CNC(=O)c2nc(SCc3ccc(C)cc3)ncc2Cl)cc1` gave DT40 TDP1 no CPT inconclusive, TGFb SMAD3 inh inconclusive, TDP1 cell CPT -9.9% and HepG2 tox -3.9%.
Screening O[C@@H]1CN(CC2CCCCC2)[C@@H](c2ccc(Cl)cc2)C[C@H]1n1cc(-c2ccc(F)cc2)nn1 returned DT40 TDP1 no CPT inconclusive, TGFb SMAD3 inh 6.5%, TDP1 cell CPT inconclusive, HepG2 tox 10.4% and IL-1B inflam inh 0.9.
Screening C=CCc1cccc(/C=N/NC(=O)c2ccc3nc[nH]c3c2)c1O returned S-ASM inh -16.1%, DT40 TDP1 no CPT 5.8µM*, TGFb SMAD3 inh -4.7%, TDP1 cell CPT 9.2µM*, HepG2 tox 3.7% and IL-1B inflam inh 235.7.
